A549 viability = Nrf2 qHTS screen for inhibitors: counterscreen for cytotoxicity; A549 ARE-Fluc cells, CellTiter-Fluor viability, 18-24 h; Potency, µM (highest dose often 46 µM), most hits filed as inhibitors; 0.16% of 390,000 active; AID 504648, 2011
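A549 ARE_Fluc cells in 5% FBS OPTI-MEM were exposed to compounds in concentration-response for 18-24 h at 37 deg C. Viability was read by CellTiter-Fluor fluorescence (Ex 405/Em 525) after 30 min, before the luciferase read.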
ATXN2 expr inh = Primary qHTS for Inhibitors of ATXN expression; HEK-293 ATXN2-luciferase reporter, luminescence, 24 h; Potency, µM (top dose mostly 57 µM), usual class: inhibitors; 0.72% of 360,000 active; also: nearly all actives have a fitted effect of over 55% in size
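qHTS (up to 57 uM final) was run with 24 h compound exposure of reporter cells at 37 °C. Each well was multiplexed: SteadyGlo luminescence measured ATXN2-luciferase expression after a fluorogenic Gly-Phe-AFC viability readout (25 uM final).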
ATXN viability = Viability Counterscreen for Primary qHTS for Inhibitors of ATXN expression; Potency, µM (doses to about 56.7 µM), hits mostly cytotoxic; AID 651635, 2014; S2 cells (HEK-293 line with an ATXN2-luciferase reporter) viability, CellTiter-Fluor protease fluorescence, 24 h; 0.49% of 400,000 active; also: nearly all actives have a fitted effect of over 40% in size
Nrf2 block = Nrf2 qHTS screen for inhibitors; AID 504444, 2011; A549 ARE-Fluc reporter, luciferase luminescence, 18-24 h; 2.1% of 360,000 active; Potency, µM (titrated, usually from 46 µM), hits mostly inhibitors; also: nearly all actives have a fitted effect of over 60% in size
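Concentration-response testing used A549 ARE_Fluc cells at 5000 cells/well. Following an 18-24 h compound incubation, viability was read by fluorescence (Ex 405/Em 525) and luciferase output by luminescence.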
HepG2 tox = qHTS for Inhibitors of TGF-b: Cytotox Counterscreen; Potency, µM (titrated, usually from 46.1 µM), most hits filed as cytotoxic; HepG2 CAGA-GFP viability, ATP luminescence, 18 h; 0.76% of 410,000 active
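HepG2 CAGA-GFP cells (1000/well, DMEM with 1% FBS) received compound, then TGF-beta at 500 pg/mL final, and were incubated 18 hours at 37 degrees C. Viability was read by CellTiter-Glo luminescence. Media-only wells were set as complete cell-killing and DMSO as no toxicity.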
TGFb inhibitor = qHTS for Inhibitors of TGF-b | HepG2 CAGA-GFP TGF-b/SMAD3 reporter, GFP fluorescence, 18 h; TGF-beta stimulated, 500 pg/mL final | Potency, µM (doses to about 46.1 µM), actives largely listed as inhibitors | 1.2% of 410,000 active | AID 588855, 2011; also: nearly all actives have a fitted effect of over 65% in size
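GFP signal (ex488/em500-530) from TGF-beta-stimulated HEPG2 CAGA-GFP cells, 500 pg/mL final, 18 h at 37 degrees C in DMEM plus 1% FBS, normalized to unstimulated and DMSO-stimulated controls.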
Of the large screens only hits and unclear results are named; the others gave an inactive call; ! = not confirmed by another sample. Only some compounds are listed: those with a hit (about 3.8% of all), similar ones and a draw of the others. Calls follow the shape of the dose curve; as a rule, active = well fitted curve in the direction sought with a large enough effect; inconclusive = small, poorly fitted or top-dose-only effect, or another doubt; inactive = no such curve, though single readings can be large; an effect the other way counts as inactive or inconclusive.

COc1ccc(N2CCN(c3c4c(nc5nncn35)CCC4)CC2)cc1	Nrf2 block 20.6µM (no result: ATXN2 expr inh, ATXN viability, TGFb inhibitor)
Cc1ccc(C(=O)NCc2ccccn2)o1	none
CC1(C(=O)NS(=O)(=O)c2ccc3ccccc3c2)CCN1C(=O)Cc1ccc(Cl)cc1Cl (stereo unspecified)	none (no result: A549 viability, Nrf2 block)
CN1CCN(C(=O)CCN2C(=O)/C(=C\c3ccc(Cl)cc3Cl)SC2=S)CC1	A549 viability 7.31µM, ATXN viability inconclusive, Nrf2 block inconclusive, TGFb inhibitor inconclusive
N#Cc1ccc(OCC(O)CN2CCN(CC(O)COc3ccc(C#N)cc3)CC2)cc1 (stereo unspecified)	Nrf2 block inconclusive
O=C(CN1C(=O)C(c2ccc(F)cc2)=NC12CCCCCC2)Nc1ccc(F)c(Cl)c1	A549 viability inconclusive, Nrf2 block inconclusive (no result: ATXN2 expr inh, ATXN viability)
N=c1c2c(-c3ccccc3)c(-c3ccccc3)n(Cc3ccco3)c2ncn1CCN1CCOCC1	A549 viability inconclusive, ATXN2 expr inh inconclusive, ATXN viability inconclusive, TGFb inhibitor inconclusive
O=C(CC1OC(=O)c2ccccc21)Nc1ccc(Cl)c(S(=O)(=O)N2CCCCC2)c1 (stereo unspecified)	Nrf2 block inconclusive, HepG2 tox 8.91µM
COc1ccc2cc(C(=O)C3CCCN(C(=O)c4cnccn4)C3)ccc2c1 (stereo unspecified)	Nrf2 block inconclusive
CCCC(=O)n1nc(-c2ccco2)nc1NCc1ccccc1Cl	ATXN viability inconclusive
CCOc1ccccc1N(CC(=O)NC1CCCC1)S(=O)(=O)c1ccc(C)cc1	Nrf2 block 15µM
Cc1ccc(C)c(CN2C(=O)c3ccccc3S(=O)c3ccc(C(=O)N(C)Cc4ccccc4)cc32)c1 (stereo unspecified)	ATXN2 expr inh inconclusive, Nrf2 block 20.6µM, TGFb inhibitor inconclusive
Cc1nn(Cc2ccc(Cl)cc2)c(C)c1NC(=O)CCCn1nc([N+](=O)[O-])c(Cl)c1C	none
COc1ccc(N2CCN(S(=O)(=O)c3ccc(F)c(C(=O)Nc4ccccc4Cl)c3)CC2)cc1	A549 viability inconclusive, ATXN viability inconclusive (no result: Nrf2 block)
CS(=O)(=O)Nc1ccc(C2=NN(C(=O)C3CCCCC3)C(c3cccs3)C2)cc1 (stereo unspecified)	Nrf2 block 23µM
CCCCCOP(=O)(OCCCCC)C1(NS(=O)(=O)c2ccccc2)C=CC(=O)c2ccccc21 (stereo unspecified)	A549 viability inconclusive, Nrf2 block inconclusive, TGFb inhibitor inconclusive
COc1cc(N)c(C(O)c2nccc3cc(OC)c(OC)cc23)cc1OC (stereo unspecified)	Nrf2 block inconclusive
CCOC(=O)Nc1ccc2c(c1)N(C(=O)N1CCN(C)CC1)c1ccccc1S2	none
O=S(=O)(c1ccc(F)cc1)N1CCN(c2nc(-c3cccs3)nc3cc(Cl)ccc23)CC1	none (no result: ATXN2 expr inh, ATXN viability)
Cc1sc2nc(-c3ccccn3)[nH]c(=O)c2c1-c1ccccc1	Nrf2 block 12µM, TGFb inhibitor inconclusive (no result: ATXN viability)
COCCN(CC(=O)NC1CCCCC1)C(=O)/C=C/C(=O)c1ccc(OC)cc1O	A549 viability inconclusive, ATXN2 expr inh inconclusive, Nrf2 block inconclusive, HepG2 tox 12.6µM, TGFb inhibitor inconclusive (no result: ATXN viability)
Cc1cc(NC(=O)COC(=O)C(Nc2ccc(C(F)(F)F)cc2Cl)C(C)C)no1 (stereo unspecified)	A549 viability 23.1µM, ATXN2 expr inh inconclusive, ATXN viability inconclusive, Nrf2 block 23.1µM, TGFb inhibitor inconclusive
O=C(CCc1c[nH]c2ccccc12)NC1CC1	none
COc1cc(-c2nn3c(-c4ccccc4)nnc3s2)cc(OC)c1OC	none (no result: A549 viability)
CCC(=O)OCCNc1cc(Sc2nc3ccccc3[nH]2)c2nonc2c1[N+](=O)[O-]	ATXN2 expr inh 28.2µM, ATXN viability 28.2µM
CCCn1c(C2CCCN2c2nc(-c3cccc(Br)c3)cs2)nc2ccccc21 (stereo unspecified)	ATXN viability 22.4µM, TGFb inhibitor inconclusive
Cc1ccc(-c2csc(NCCn3c(C)nc4cc(C(F)(F)F)ccc43)n2)cc1	ATXN viability inconclusive, TGFb inhibitor inconclusive
C=C1C(=O)[C@]23C[C@H]1CCC2[C@@]1(C)C(C[C@@H]3O)[C@](C)(C(=O)OC)CC[C@@H]1O (stereo partly specified)	ATXN2 expr inh 1.6µM, HepG2 tox 5µM, TGFb inhibitor 0.79µM (no result: A549 viability, ATXN viability, Nrf2 block)
COc1cc(NS(=O)(=O)c2ccc3[nH]c4c(c3c2)CCCCCC4)cc(OC)c1	ATXN2 expr inh inconclusive, ATXN viability inconclusive, TGFb inhibitor 13µM (no result: Nrf2 block)
O=C(NC(c1ccc2c(c1)OCO2)c1ccccn1)C1CCN(CCOc2ccccc2)CC1 (stereo unspecified)	none (no result: A549 viability, Nrf2 block)
Cc1c(C)n(Cc2ccccc2)c2ncnc(NN)c12	Nrf2 block 25.9µM, TGFb inhibitor inconclusive
Cc1cc(C(=O)N2CCCC(C(=O)c3cccc(C(F)(F)F)c3)C2)n[nH]1 (stereo unspecified)	Nrf2 block 18µM
O=C(Nc1ccc(F)cc1)N1CCN(c2nc3ccccc3s2)CC1	Nrf2 block 20.6µM
CO[C@H]1C=CC=C(C)C(=O)NC2=CC(=O)C(NCCN(C)C)=C(C[C@@H](C)C[C@H](OC)[C@@H](O)[C@@H](C)C=C(C)[C@@H]1OC(N)=O)C2=O	ATXN2 expr inh 0.077µM (no result: A549 viability, ATXN viability, Nrf2 block, HepG2 tox, TGFb inhibitor)
CCOc1ccc(NC(=O)c2c(NCc3sccc3C)sc3c2CCCCC3)cc1	TGFb inhibitor inconclusive (no result: ATXN2 expr inh, ATXN viability, Nrf2 block)
CC1CCC2(CC1)NC(=O)N(CC(=O)Nc1cccc(S(=O)(=O)N3CCCC3)c1)C2=O (stereo unspecified)	Nrf2 block 5.2µM (no result: ATXN2 expr inh)
COc1ccc(CCNC(=O)CCc2c(C)nc3cc(-c4ccccc4OC)nn3c2C)c(OC)c1	ATXN2 expr inh inconclusive, ATXN viability inconclusive, Nrf2 block 23µM, TGFb inhibitor inconclusive
CCOC(=O)N1CCN(C(=O)c2ccc(CSc3ccc(Cl)cc3)cc2)CC1	ATXN viability inconclusive, Nrf2 block 18µM, TGFb inhibitor inconclusive
Cc1ccc(CCNC(=O)CSCc2nc(-c3ccc(C)cc3)oc2C)cc1	Nrf2 block inconclusive, TGFb inhibitor inconclusive (no result: ATXN2 expr inh, ATXN viability)
O=C(Nc1ccc(S(=O)(=O)NCc2ccco2)cc1)c1ccncc1	Nrf2 block 13µM
CCCCn1c(SCC(=O)Nc2cc(C)on2)nc2ccccc2c1=O	HepG2 tox 4µM
O=C(CNC(=O)c1cccc(F)c1)N/N=C/c1ccc([N+](=O)[O-])s1	ATXN viability inconclusive, Nrf2 block inconclusive, TGFb inhibitor inconclusive (no result: ATXN2 expr inh)
CCCCCc1cc(=O)oc2c(C(CCN3CCCCC3)c3cc(OC)c(OC)c(OC)c3)c(OC)cc(OC)c12 (stereo unspecified)	ATXN2 expr inh 31.6µM, ATXN viability 20µM, HepG2 tox 12.6µM, TGFb inhibitor 15.8µM
N#CCCN(Cc1ccccc1)C(C(=O)NC1CCCCC1)c1cc2ccccc2o1 (stereo unspecified)	TGFb inhibitor 12.6µM (no result: A549 viability, ATXN viability, Nrf2 block)
COC(=O)c1cc2sccc2n1Cc1c(C)cc(C)cc1C	none
Cc1cc(C)cc(NC(=O)CCn2c(=O)c3cccn3c3ccccc32)c1	Nrf2 block 16.4µM (no result: ATXN2 expr inh)
